Laboratory results: PubChem BioAssay AID1159580 (chemical genetic matrix, 2015)
Hit rate of the full screen: of about 5,500 compounds, about 2,000 (36%) were called active. Roughly 18% stayed inconclusive and do not appear here. No stated cut-off is given here; in the data, active means normalized growth mostly below about 0.91 (no sharp cut-off); inconclusive means no clear call, values can overlap the other calls; inactive means mostly above about 0.92. This is one part of the list.

Assay: chemical genetic growth profiling, strain panel (AID 1159580);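 further: tested at 20 µM; growth read once vehicle control cultures reached saturation at 30 °C; 1 = growth at the plate median or of vehicle wells; lower values mean less growth of the strain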
Details: growth OD

Measured: normalized growth

CC(=O)OCC(=O)[C@@]1(O)CCC2C3CCC4=CC(=O)C=CC4(C)C3[C@@H](O)C[C@@]21C (stereo partly drawn)
inactive: S. cerevisiae deletion strains, locus YKL009W, strain mrt4, hits give low values 1.07 | S. cerevisiae deletion strains, locus YKL068W, hits give low values 1.01 | S. cerevisiae deletion strains, locus YKL085W, strain MDH1 (second series), hits give low values 1.01 | S. cerevisiae deletion strains, locus YKL085W, strain MDH1, hits give low values 1.01 | S. cerevisiae deletion strains, locus YKL160W, strain elf1, hits give low values 0.973 | S. cerevisiae deletion strains, locus YKL190W, strain CNB1, hits give low values 1.02 | S. cerevisiae deletion strains, locus YKR001C, strain vps1, hits give low values 1.02 | S. cerevisiae deletion strains, locus YKR026C, strain gcn3, hits give low values 0.985 | S. cerevisiae deletion strains, locus YKR091W, strain srl3, hits give low values 1 | S. cerevisiae deletion strains, locus YLL001W, strain dnm1, hits give low values 0.953 | S. cerevisiae deletion strains, locus YLL026W, hits give low values 0.99 | S. cerevisiae deletion strains, locus YLL041C, strain sdh2, hits give low values 0.998 | S. cerevisiae deletion strains, locus YLR027C, strain aat2, hits give low values 0.991 | S. cerevisiae deletion strains, locus YLR039C, strain RIC1, hits give low values 1.04 | S. cerevisiae deletion strains, locus YLR058C, strain SHM2, hits give low values 0.998 | S. cerevisiae deletion strains, locus YLR102C, strain apc9, hits give low values 1.01 | S. cerevisiae deletion strains, locus YLR113W, strain HOG1, hits give low values 0.999 | S. cerevisiae deletion strains, locus YLR221C, strain rsa3, hits give low values 1.01 | S. cerevisiae deletion strains, locus YLR258W, strain gsy2, hits give low values 1 | S. cerevisiae deletion strains, locus YLR262C, strain YPT6 (second series), hits give low values 0.967 | S. cerevisiae deletion strains, locus YLR262C, strain YPT6, hits give low values 1.04 | S. cerevisiae deletion strains, locus YLR268W, strain sec22, hits give low values 1.03 | S. cerevisiae deletion strains, locus YLR320W, strain mms22, hits give low values 0.982 | S. cerevisiae deletion strains, locus YLR330W, strain CHS5, hits give low values 1.01 | S. cerevisiae deletion strains, locus YLR342W, strain FKS1 (second series), hits give low values 1.02 | S. cerevisiae deletion strains, locus YLR342W, strain FKS1, hits give low values 0.992 | S. cerevisiae deletion strains, locus YLR357W, strain rsc2, hits give low values 0.997 | S. cerevisiae deletion strains, locus YLR370C, strain arc18, hits give low values 0.984 | S. cerevisiae deletion strains, locus YLR371W, strain rom2, hits give low values 1.02 | S. cerevisiae deletion strains, locus YLR384C, strain iki3, hits give low values 0.973 | S. cerevisiae deletion strains, locus YLR418C, strain cdc73, hits give low values 1.02 | S. cerevisiae deletion strains, locus YML016C, strain PPZ1, hits give low values 1.01 | S. cerevisiae deletion strains, locus YML032C, strain rad52, hits give low values 1.03 | S. cerevisiae deletion strains, locus YML120C, strain ndi1, hits give low values 0.995 | S. cerevisiae deletion strains, locus YML124C, strain tub3, hits give low values 1.02 | S. cerevisiae deletion strains, locus YMR058W, strain fet3, hits give low values 0.992 | S. cerevisiae deletion strains, locus YMR078C, strain ctf18, hits give low values 1.01 | S. cerevisiae deletion strains, locus YMR125W, strain sto1, hits give low values 1 | S. cerevisiae deletion strains, locus YMR129W, hits give low values 0.993 | S. cerevisiae deletion strains, locus YMR205C, strain PFK2, hits give low values 0.99 | S. cerevisiae deletion strains, locus YMR223W, strain ubp8, hits give low values 1.02 | S. cerevisiae deletion strains, locus YMR231W, strain pep5, hits give low values 0.992 | S. cerevisiae deletion strains, locus YMR263W, strain SAP30, hits give low values 1 | S. cerevisiae deletion strains, locus YMR307W, strain GAS1, hits give low values 1.02 | S. cerevisiae deletion strains, locus YNL067W, strain RPL9B, hits give low values 1 | S. cerevisiae deletion strains, locus YNL071W, strain lat1, hits give low values 1.01 | S. cerevisiae deletion strains, locus YNL128W, strain TEP1, hits give low values 1.01 | S. cerevisiae deletion strains, locus YNL153C, strain GIM3, hits give low values 1 | S. cerevisiae deletion strains, locus YNL183C, strain NPR1, hits give low values 0.959 | S. cerevisiae deletion strains, locus YNL209W, strain ssb2, hits give low values 1 | S. cerevisiae deletion strains, locus YNL233W, strain BNI4, hits give low values 1.02 | S. cerevisiae deletion strains, locus YNL248C, strain rpa49, hits give low values 0.989 | S. cerevisiae deletion strains, locus YNL250W, strain rad50, hits give low values 1.01 | S. cerevisiae deletion strains, locus YNL271C, strain bni1, hits give low values 1.02 | S. cerevisiae deletion strains, locus YNL298W, strain CLA4, hits give low values 1.02 | S. cerevisiae deletion strains, locus YNL307C, strain MCK1, hits give low values 1.02 | S. cerevisiae deletion strains, locus YNL322C, strain KRE1 (second series), hits give low values 0.992 | S. cerevisiae deletion strains, locus YNR049C, strain mso1, hits give low values 0.997 | S. cerevisiae deletion strains, locus YNR052C, strain pop2, hits give low values 1.01 | S. cerevisiae deletion strains, locus YOL006C, strain TOP1, hits give low values 1.06 | S. cerevisiae deletion strains, locus YOL012C, strain htz1 0.982 | S. cerevisiae deletion strains, locus YOL147C, strain pex11, hits give low values 1.01 | S. cerevisiae deletion strains, locus YOR001W, strain rrp6, hits give low values 0.98 | S. cerevisiae deletion strains, locus YOR061W, strain CKA2, hits give low values 1.01 | S. cerevisiae deletion strains, locus YOR069W, strain VPS5, hits give low values 1 | S. cerevisiae deletion strains, locus YOR070C, strain gyp1, hits give low values 0.999 | S. cerevisiae deletion strains, locus YOR080W, strain dia2, hits give low values 0.984 | S. cerevisiae deletion strains, locus YOR083W, strain WHI5, hits give low values 0.965 | S. cerevisiae deletion strains, locus YOR106W, strain vam3, hits give low values 0.973 | S. cerevisiae deletion strains, locus YOR136W, strain idh2, hits give low values 1.02 | S. cerevisiae deletion strains, locus YOR144C, strain elg1, hits give low values 1.02 | S. cerevisiae deletion strains, locus YOR184W, strain ser1, hits give low values 1.01 | S. cerevisiae deletion strains, locus YOR231W, strain MKK1, hits give low values 0.999 | S. cerevisiae deletion strains, locus YOR265W, strain rbl2, hits give low values 1 | S. cerevisiae deletion strains, locus YOR270C, strain vph1, hits give low values 1.01 | S. cerevisiae deletion strains, locus YOR290C, strain snf2, hits give low values 1.01 | S. cerevisiae deletion strains, locus YOR316C, strain cot1, hits give low values 1.02 | S. cerevisiae deletion strains, locus YPL051W, strain arl3, hits give low values 0.986 | S. cerevisiae deletion strains, locus YPL078C, strain atp4, hits give low values 0.97 | S. cerevisiae deletion strains, locus YPL106C, strain sse1, hits give low values 1.01 | S. cerevisiae deletion strains, locus YPL240C, strain hsp82, hits give low values 0.98 | S. cerevisiae deletion strains, locus YPL256C, strain CLN2, hits give low values 0.96 | S. cerevisiae deletion strains, locus YPR119W, strain clb2, hits give low values 1.01 | S. cerevisiae deletion strains, locus YPR141C, strain kar3, hits give low values 1.02 | S. cerevisiae deletion strains, locus YPR163C, strain tif3, hits give low values 1.02 | S. cerevisiae deletion strains, locus YPR167C, strain met16, hits give low values 1.02 | S. cerevisiae deletion strains, strain wtn01, hits give low values 1.01 | S. cerevisiae strains, strain wild type, hits give low values 1
